# The supplement of paper PMC10037445
# Whole data set: some 2,900 compounds, median “NF-kB SEAP reporter activity, fold change vs agonist alone” near 0.99, cut for the highest 2% near 2.6. Only a selection was taken, and the highest values are over-represented in it overall.
# Tests used:
# [1] = test system: RAW-Dual; experiment: NF-kB SEAP reporter activity, fold change vs agonist alone; cytotoxicity flag (confluency mask): cytotoxic (confluency <70% of control); higher = enhanced NF-kB activity
# Method in brief: (§1)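 After 50 nL of library stock was delivered by pin tool to RAW-Dual macrophages (50,000 cells/well, DMEM, 384-well plates), a PRR agonist was added 1 h later and the plates were kept at 37 °C, 5% CO2. Twenty hours later, IRF was read from supernatant by QuantiLuc luminescence and NF-κB by QuantiBlue absorbance at 620 nm. Reporter activity is stated as fold change over agonist-alone wells. Wells with IncuCyte confluency under 70% of agonist controls in both mask sets were counted as cytotoxic.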
# [2] = test system: RAW-Dual; experiment: NF-kB SEAP reporter activity, fold change vs agonist alone; higher = enhanced NF-kB activity
# Method in brief: as §1
# [3] = test system: RAW-Dual; experiment: NF-kB SEAP reporter activity, fold change vs agonist alone; cytotoxicity flag (confluency mask): not cytotoxic; higher = enhanced NF-kB activity
# Method in brief: as §1
# [4] = agonist: ODN 1826 (TLR9) 0.5 ug/mL
# [5] = agonist: Pam2CSK4 (TLR2/6) 0.1 ug/mL
# [6] = agonist: Pam3CSK4 (TLR2/1) 0.1 ug/mL
# [7] = library stock concentration (final ~1000-fold dilution): 10 mM, cytotoxicity flag (confluency mask): cytotoxic (confluency <70% of control), agonist: Imiquimod (TLR7) […]
# [8] = library stock concentration (final ~1000-fold dilution): 10 mM, cytotoxicity flag (confluency mask): cytotoxic (confluency <70% of control), agonist: MPLA (TLR4) […]
# [9] = library stock concentration (final ~1000-fold dilution): 10 mM, cytotoxicity flag (confluency mask): not cytotoxic, agonist: Imiquimod (TLR7) […]
# [10] = library stock concentration (final ~1000-fold dilution): 10 mM, cytotoxicity flag (confluency mask): not cytotoxic, agonist: MPLA (TLR4) […]
compound,measurement,setting,value
CC(C)COCC(CN(Cc1ccccc1)c1ccccc1)N1CCCC1.Cl.O (configuration not stated) (library stock concentration (final ~1000-fold dilution): 10 mM),NF-kB SEAP reporter activity,[1]; agonist: LPS (TLR4) 0.1 ug/mL,0.71
same,NF-kB SEAP reporter activity,[1]; [4],1.2
same,NF-kB SEAP reporter activity,[1]; [5],0.673
same,NF-kB SEAP reporter activity,[1]; [6],1.09
CC(Oc1ccc2[nH]nc(/C=C/c3cnn(CCO)c3)c2c1)c1c(Cl)cncc1Cl (configuration not stated),NF-kB SEAP reporter activity,[2]; [7],0.251
same,NF-kB SEAP reporter activity,[2]; [8],0.215
CC(Oc1ccc2[nH]nc(/C=C/c3cnn(CCO)c3)c2c1)c1c(Cl)cncc1Cl (configuration not stated) (library stock concentration (final ~1000-fold dilution): 10 mM),NF-kB SEAP reporter activity,[1]; agonist: LPS (TLR4) 0.1 ug/mL,0.225
same,NF-kB SEAP reporter activity,[1]; [4],0.187
same,NF-kB SEAP reporter activity,[1]; [5],0.0607
same,NF-kB SEAP reporter activity,[1]; [6],0.139
CC1(c2nc3c(C(N)=O)cccc3[nH]2)CCCN1 (configuration not stated),NF-kB SEAP reporter activity,[2]; [9],1.05
same,NF-kB SEAP reporter activity,[2]; [10],0.99
CC1(c2nc3c(C(N)=O)cccc3[nH]2)CCCN1 (configuration not stated) (library stock concentration (final ~1000-fold dilution): 10 mM),NF-kB SEAP reporter activity,[3]; agonist: LPS (TLR4) 0.1 ug/mL,1.14
same,NF-kB SEAP reporter activity,[3]; [4],0.972
same,NF-kB SEAP reporter activity,[3]; [5],0.955
same,NF-kB SEAP reporter activity,[3]; [6],0.991
C=CC(=O)Nc1cc(Nc2nccc(-n3cc(CN(C)C)c(-c4ccccc4)n3)n2)c(OC)cc1N1CCOCC1 (library stock concentration (final ~1000-fold dilution): 2 mM),NF-kB SEAP reporter activity,[3]; agonist: LPS (TLR4) 0.1 ug/mL,1.37
same,NF-kB SEAP reporter activity,[3]; [4],0.945
same,NF-kB SEAP reporter activity,[3]; [5],0.927
same,NF-kB SEAP reporter activity,[3]; [6],1.01
C=CC(=O)Nc1cc(Nc2nccc(-n3cc(CN(C)C)c(-c4ccccc4)n3)n2)c(OC)cc1N1CCOCC1,NF-kB SEAP reporter activity,"[2]; library stock concentration (final ~1000-fold dilution): 2 mM, cytotoxicity flag (confluency mask): not cytotoxic, agonist: Imiquimod (TLR7) […]",1.12
same,NF-kB SEAP reporter activity,"[2]; library stock concentration (final ~1000-fold dilution): 2 mM, cytotoxicity flag (confluency mask): not cytotoxic, agonist: MPLA (TLR4) […]",1.02
Cc1ccc(Sc2cncc3sc(C(N)=O)cc23)cc1 (library stock concentration (final ~1000-fold dilution): 10 mM),NF-kB SEAP reporter activity,[3]; agonist: LPS (TLR4) 0.1 ug/mL,2.89
same,NF-kB SEAP reporter activity,[3]; [4],2.2
same,NF-kB SEAP reporter activity,[3]; [5],1.62
same,NF-kB SEAP reporter activity,[3]; [6],3.34
Cc1ccc(Sc2cncc3sc(C(N)=O)cc23)cc1,NF-kB SEAP reporter activity,[2]; [9],2.48
same,NF-kB SEAP reporter activity,[2]; [10],1.93
CCCC(=O)Nc1cccc(NC(=O)c2ccccc2Br)c1,NF-kB SEAP reporter activity,[2]; [9],1.06
same,NF-kB SEAP reporter activity,[2]; [10],0.952
CCc1ccc(NC(=O)Nc2ccccc2)cc1,NF-kB SEAP reporter activity,[2]; [9],0.892
same,NF-kB SEAP reporter activity,[2]; [10],1.01
O=C(CCCCCCCC(=O)NCCO)NCCO,NF-kB SEAP reporter activity,[2]; [9],0.913
same,NF-kB SEAP reporter activity,[2]; [10],1.03
O=C(CCCCCCC(=O)Nc1ccccc1)NO (library stock concentration (final ~1000-fold dilution): 10 mM),NF-kB SEAP reporter activity,[1]; agonist: LPS (TLR4) 0.1 ug/mL,6.47
same,NF-kB SEAP reporter activity,[1]; [4],2.34
same,NF-kB SEAP reporter activity,[1]; [5],0.808
same,NF-kB SEAP reporter activity,[1]; [6],1.86
O=C(CCCCCCC(=O)NO)NO,NF-kB SEAP reporter activity,[2]; [9],2.03
same,NF-kB SEAP reporter activity,[2]; [10],2.57
O=C(CCCCCCC(=O)Nc1ccccc1)NO,NF-kB SEAP reporter activity,[2]; [7],2.38
same,NF-kB SEAP reporter activity,[2]; [8],2.6
CCCCCCCCCCCCCCCCCC(=O)O (library stock concentration (final ~1000-fold dilution): 10 mM),NF-kB SEAP reporter activity,[3]; agonist: LPS (TLR4) 0.1 ug/mL,0.849
same,NF-kB SEAP reporter activity,[3]; [4],1.02
same,NF-kB SEAP reporter activity,[3]; [5],0.95
same,NF-kB SEAP reporter activity,[3]; [6],1.17
CCCC(=O)Nc1cccc(NC(=O)c2ccccc2Br)c1 (library stock concentration (final ~1000-fold dilution): 10 mM),NF-kB SEAP reporter activity,[3]; agonist: LPS (TLR4) 0.1 ug/mL,0.939
same,NF-kB SEAP reporter activity,[3]; [4],0.996
same,NF-kB SEAP reporter activity,[3]; [5],0.966
same,NF-kB SEAP reporter activity,[3]; [6],1.15
CCc1ccc(NC(=O)Nc2ccccc2)cc1 (library stock concentration (final ~1000-fold dilution): 10 mM),NF-kB SEAP reporter activity,[3]; agonist: LPS (TLR4) 0.1 ug/mL,1.12
same,NF-kB SEAP reporter activity,[3]; [4],0.823
same,NF-kB SEAP reporter activity,[3]; [5],0.702
same,NF-kB SEAP reporter activity,[3]; [6],0.652
O=C(CCCCCCCC(=O)NCCO)NCCO (library stock concentration (final ~1000-fold dilution): 10 mM),NF-kB SEAP reporter activity,[3]; agonist: LPS (TLR4) 0.1 ug/mL,1.2
same,NF-kB SEAP reporter activity,[3]; [4],0.998
same,NF-kB SEAP reporter activity,[3]; [5],0.991
same,NF-kB SEAP reporter activity,[3]; [6],0.856
O=C(CCCCCCC(=O)NO)NO (library stock concentration (final ~1000-fold dilution): 10 mM),NF-kB SEAP reporter activity,[3]; agonist: LPS (TLR4) 0.1 ug/mL,3.77
same,NF-kB SEAP reporter activity,[3]; [4],1.62
same,NF-kB SEAP reporter activity,[3]; [5],0.78
same,NF-kB SEAP reporter activity,[3]; [6],1.21
CCCCCCCCCCCCCCCCCC(=O)O,NF-kB SEAP reporter activity,[2]; [9],0.96
same,NF-kB SEAP reporter activity,[2]; [10],1.05
Br.COc1cc(Br)c(Nc2nc(-c3c(C)nc4ncccn34)cs2)c(Br)c1 (library stock concentration (final ~1000-fold dilution): 10 mM),NF-kB SEAP reporter activity,[3]; agonist: LPS (TLR4) 0.1 ug/mL,1.91
same,NF-kB SEAP reporter activity,[3]; [4],1.96
same,NF-kB SEAP reporter activity,[3]; [5],0.305
same,NF-kB SEAP reporter activity,[3]; [6],0.861
Br.COc1cc(Br)c(Nc2nc(-c3c(C)nc4ncccn34)cs2)c(Br)c1,NF-kB SEAP reporter activity,[2]; [9],1.42
same,NF-kB SEAP reporter activity,[2]; [10],2.42
Cl.O=C1CN2Cc3c(ccc(Cl)c3Cl)NC2=N1,NF-kB SEAP reporter activity,[2]; [9],1.34
same,NF-kB SEAP reporter activity,[2]; [10],1.26
Cl.O=C1CN2Cc3c(ccc(Cl)c3Cl)NC2=N1 (library stock concentration (final ~1000-fold dilution): 10 mM),NF-kB SEAP reporter activity,[3]; agonist: LPS (TLR4) 0.1 ug/mL,0.887
same,NF-kB SEAP reporter activity,[3]; [4],1.24
same,NF-kB SEAP reporter activity,[3]; [5],0.872
same,NF-kB SEAP reporter activity,[3]; [6],1.01
CC(C)CC(NP(=O)(O)OC1OC(C)C(O)C(O)C1O)C(=O)NC(Cc1c[nH]c2ccccc12)C(=O)O (configuration not stated) (library stock concentration (final ~1000-fold dilution): 10 mM),NF-kB SEAP reporter activity,[3]; agonist: LPS (TLR4) 0.1 ug/mL,1.04
same,NF-kB SEAP reporter activity,[3]; [4],0.986
same,NF-kB SEAP reporter activity,[3]; [5],1.05
same,NF-kB SEAP reporter activity,[3]; [6],1.41
CC(C)CC(NP(=O)(O)OC1OC(C)C(O)C(O)C1O)C(=O)NC(Cc1c[nH]c2ccccc12)C(=O)O (configuration not stated),NF-kB SEAP reporter activity,[2]; [9],0.973
same,NF-kB SEAP reporter activity,[2]; [10],1.03
